Data: PubChem BioAssay (Tox21)
Inconclusive results are not listed. Active and inactive are the calls of the source. Unless noted, the call rests on the fitted dose curve; in most records, active means well fitted curve in the direction sought with a large enough effect in the repeat runs; inconclusive means weak or mixed curves; inactive means no such curve, though single readings can be large; an effect the other way counts as inactive or inconclusive.

Key:
[1] = qHTS assay to identify small molecule that activate the aryl hydrocarbon receptor (AhR) signaling pathway - cell viability counter screen (AID 743086);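 further: HepG2 liver cells carrying the AhR DRE luciferase reporter; series mostly up to about 70 µM; nearly all actives have a fitted effect of over 45% in size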
How it was run: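 HepG2-AhR-luc (HG2L7.5c1) cells, 4000/well, were preincubated 5 h at 37C, exposed to compound in qHTS format for 24 hr at 37C, then given CellTiter-Fluor for 30 min; viability was read as fluorescence in the reporter wells.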

[2] = target: Peroxisome proliferator-activated receptor gamma (Homo sapiens) (UniProt P37231); assay: qHTS assay to identify small molecule agonists of the peroxisome proliferator-activated receptor gamma (PPARg) signaling pathway (AID 743094; active means well fitted activation curve with a large enough effect in the signal ratio in the repeat runs, not every such curve was filed as active; the % refers to the signal ratio)
Chain of Peroxisome proliferator-activated receptor gamma (Homo sapiens) (P37231 whole entry, looked up): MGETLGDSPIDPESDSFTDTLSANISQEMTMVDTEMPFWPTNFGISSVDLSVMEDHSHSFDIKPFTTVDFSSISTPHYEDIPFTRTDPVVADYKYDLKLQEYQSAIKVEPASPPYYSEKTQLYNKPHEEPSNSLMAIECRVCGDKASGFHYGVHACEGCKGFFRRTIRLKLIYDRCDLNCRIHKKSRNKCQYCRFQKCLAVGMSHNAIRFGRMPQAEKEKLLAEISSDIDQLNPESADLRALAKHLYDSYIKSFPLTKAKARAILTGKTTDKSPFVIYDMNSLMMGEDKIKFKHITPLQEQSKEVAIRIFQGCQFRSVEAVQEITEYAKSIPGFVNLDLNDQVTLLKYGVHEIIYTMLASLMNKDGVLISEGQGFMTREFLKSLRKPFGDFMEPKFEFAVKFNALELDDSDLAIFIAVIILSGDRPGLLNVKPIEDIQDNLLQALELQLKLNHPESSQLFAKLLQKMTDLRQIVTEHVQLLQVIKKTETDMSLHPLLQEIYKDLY
How it was run: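 Cell-based bla reporter, HEK293H background, PPARg-driven UAS. Pre-incubation 5 h, 37C, 5% CO2. Compound 17 h, 37C. Substrate 1 h RT; fluorescence.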

[3] = target: Peroxisome proliferator-activated receptor gamma (Homo sapiens) (UniProt P37231); assay: qHTS assay to identify small molecule antagonists of the peroxisome proliferator-activated receptor gamma (PPARg) signaling pathway (AID 743191; calls by dose curve; further: series mostly up to about 63 µM; nearly all actives have a fitted effect of over 30% in size)
How it was run: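 GeneBLAzer PPARg UAS-bla HEK293H cells carrying a UAS-driven beta-lactamase reporter were plated at 3000 cells/well, preincubated 5 h at 37C, then given compound for 17 h at 37C; LiveBLAzer B/G FRET substrate was read after 1 h at room temperature.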

[4] = qHTS assay to identify small molecule antagonists of the peroxisome proliferator-activated receptor gamma (PPARg) signaling pathway - cell viability counter screen (AID 743194); conditions: Potency: co-treated with 50 nM rosiglitazone; further: nearly all actives have a fitted effect of over 55% in size
How it was run: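 PPARg-UAS-bla HEK293H cells were plated, rested 5 h at 37 C, then treated with compounds plus rosiglitazone (50 nM final) for 17 h at 37 C; viability was then read by CellTiter-Glo luminescence after 30 min at room temperature.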

[5] = qHTS assay for small molecule agonists of the antioxidant response element (ARE) signaling pathway (AID 743202; active means well fitted activation curve with a large enough effect in the signal ratio in the repeat runs, not every such curve was filed as active; the % refers to the signal ratio; further: potency means the concentration at half of the fitted maximal effect)
How it was run: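 Steps: seed ARE-bla HepG2 cells (2,000/well); incubate 5 h at 37 C; add compounds by pin tool; incubate 16 h at 37 C; add FRET substrate; read fluorescence after 2 h at RT.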

[6] = qHTS assay for small molecule agonists of the antioxidant response element (ARE) signaling pathway - cell viability counter screen (AID 743203; calls by dose curve; further: nearly all actives have a fitted effect of over 55% in size)
How it was run: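 Measured in the same wells as the beta-lactamase ARE reporter, this read-out is CellTiter-Glo luminescence from HepG2 ARE-bla cells given compounds for 16 hrs.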

[7] = qHTS assay for small molecule activators of the heat shock response signaling pathway - cell viability counter screen (AID 743209); further: nearly all actives have a fitted effect of over 50% in size
How it was run: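 Same-well multiplex: after 2.5 h room-temperature incubation with LiveBLAzer B/G substrate and fluorescence reading, CellTiter-Glo reagent was added to HSE-bla HeLa cells that had received compound for 5 h at 37 C; luminescence read after 30 min.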

[8] = qHTS assay for small molecule activators of the heat shock response signaling pathway (AID 743210; active means well fitted activation curve with a large enough effect in the signal ratio in the repeat runs, with a control signal flat, not every such curve was filed as active; the % refers to the signal ratio;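 further: HeLa cells with beta-lactamase reporter driven by heat shock elements; series mostly up to about 63 µM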)
How it was run: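 Activation of heat shock element-controlled beta-lactamase expression is measured in HeLa cells by LiveBLAzer FRET fluorescence, with compound exposure lasting 5 h at 37 C and substrate loading 2.5 h at room temperature.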

[9] = qHTS assay to identify small molecule agonists of the peroxisome proliferator-activated receptor delta (PPARd) signaling pathway - cell viability counter screen (AID 743211); further: nearly all actives have a fitted effect of over 55% in size
How it was run: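 qHTS cell viability: PPARd-bla HEK293H; 17 h cpd, 37C; CellTiter-Glo, luminescence at 30 min RT.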

[10] = target: Aryl hydrocarbon receptor (Homo sapiens) (UniProt P35869); assay: qHTS assay to identify small molecule that activate the aryl hydrocarbon receptor (AhR) signaling pathway (AID 743085); further: nearly all actives have a fitted effect of over 15% in size; further: potency means the concentration at half of the fitted maximal effect;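 on activation: HG2L7.5c1 human HepG2 liver cells with stably integrated DRE-driven firefly reporter; series mostly up to about 70 µM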
Chain of Aryl hydrocarbon receptor (Homo sapiens) (P35869 whole entry, looked up): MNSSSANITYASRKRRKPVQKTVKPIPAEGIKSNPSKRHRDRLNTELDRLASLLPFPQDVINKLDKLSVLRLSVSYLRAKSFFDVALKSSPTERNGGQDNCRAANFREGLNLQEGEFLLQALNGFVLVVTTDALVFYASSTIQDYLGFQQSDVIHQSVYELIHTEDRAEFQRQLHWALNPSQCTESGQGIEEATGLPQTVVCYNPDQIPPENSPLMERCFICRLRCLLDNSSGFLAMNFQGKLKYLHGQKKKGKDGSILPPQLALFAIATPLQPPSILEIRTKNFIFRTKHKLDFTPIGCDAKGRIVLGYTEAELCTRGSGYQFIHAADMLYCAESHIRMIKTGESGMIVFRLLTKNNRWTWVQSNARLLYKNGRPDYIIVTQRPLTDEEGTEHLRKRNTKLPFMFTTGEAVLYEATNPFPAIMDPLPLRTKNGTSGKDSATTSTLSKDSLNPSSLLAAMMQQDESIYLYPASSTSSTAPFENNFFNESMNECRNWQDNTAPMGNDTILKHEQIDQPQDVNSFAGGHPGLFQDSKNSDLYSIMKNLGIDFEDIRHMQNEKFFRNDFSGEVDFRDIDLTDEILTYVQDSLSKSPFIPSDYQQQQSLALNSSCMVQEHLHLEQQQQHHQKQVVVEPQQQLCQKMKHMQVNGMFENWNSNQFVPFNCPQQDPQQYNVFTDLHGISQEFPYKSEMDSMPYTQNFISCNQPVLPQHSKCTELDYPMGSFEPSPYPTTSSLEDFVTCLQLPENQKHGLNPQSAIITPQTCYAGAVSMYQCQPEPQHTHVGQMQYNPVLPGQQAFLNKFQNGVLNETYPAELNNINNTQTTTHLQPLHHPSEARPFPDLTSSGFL
How it was run: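 AhR agonist activity is inferred from enhanced light output of a DRE-controlled firefly luciferase reporter in HepG2 cells, measured with ONE-Glo following 24 h treatment at 37C.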
On the % scale 0 is the no-effect control and ±100 the full control effect.

O=CCCl
inactive: Potency [1] | outcome [2] | Potency [3] | Potency [4] | Potency [5] | Potency [6] | Potency [7] | Potency [8] | Potency [9]

CCN[C@@H](C)Cc1cccc(C(F)(F)F)c1
inactive: Potency [10] | Potency [1] | Potency [4] | Potency [5] | Potency [6] | Potency [8] | Potency [9]

N#CN=C1SCCN1Cc1ccc(Cl)nc1
inactive: Potency [10] | outcome [2] | Potency [3] | Potency [5] | Potency [6] | Potency [7] | Potency [8] | Potency [9]

O=P(O)(O)c1ccccc1
inactive: Potency [10] | Potency [1] | Potency [4] | Potency [5] | Potency [6] | Potency [8] | Potency [9]

CC(C)C(C)(N)C#N (stereo not drawn)
inactive: Potency [10] | Potency [1] | Potency [4] | Potency [5] | Potency [6] | Potency [8] | Potency [9]

CCOC(=O)Nc1cccc(OC(=O)Nc2ccccc2)c1
active: Potency [10] 54.5 µM
inactive: Potency [1] | Potency [4] | Potency [5] | Potency [6] | Potency [7] | Potency [9]

O=C(Cl)/C=C/C(=O)Cl
inactive: Potency [10] | Potency [1] | Potency [4] | Potency [6] | Potency [7] | Potency [8] | Potency [9]
active: Potency [5] 22 µM

CNC(=O)NC(O)C(Cl)(Cl)Cl (stereo not drawn)
inactive: Potency [10] | Potency [1] | Potency [4] | Potency [5] | Potency [6] | Potency [7] | Potency [8] | Potency [9]

C#CC(C)(C)O
inactive: Potency [10] | Potency [1] | Potency [4] | Potency [5] | Potency [6] | Potency [7] | Potency [8] | Potency [9]

Brc1c(Br)c(Br)c(Br)c(Br)c1Br
inactive: activation [10] -0.623% [at 8.47 µM] | viability change, negative = cytotoxic [1] 2.59% [at 8.47 µM] | activity change, negative = cytotoxicity [4] -21% [at 5.95 µM, co-treated with 50 nM rosiglitazone] | activation [5] -11.1% [at 8.36 µM] | viability change, negative = cytotoxic [6] -9.94% [at 8.36 µM] | activity change, negative = cytotoxicity [7] -1.06% [at 5.95 µM] | activation [8] -1.19% [at 5.95 µM] | activity change, negative = cytotoxicity [9] 3.57% [at 5.95 µM]

Cc1ccc2cc(C)ccc2c1
inactive: Potency [10] | Potency [3] | Potency [4] | Potency [5] | Potency [6] | Potency [7] | Potency [9]

CC#Cc1cc(C)nc(Nc2ccccc2)n1
inactive: Potency [1] | Potency [4] | Potency [6] | Potency [8] | Potency [9]
active: Potency [10] 30.6 µM | Potency [5] 34.3 µM

CCc1ccc(C2CCNCC2)cc1
inactive: Potency [3] | Potency [4] | Potency [5] | Potency [6] | Potency [7] | Potency [8] | Potency [9]

CON(C)C(=O)Nc1ccc(Br)cc1
inactive: Potency [1] | Potency [4] | Potency [5] | Potency [6] | Potency [7] | Potency [8] | Potency [9]

CCC1(CC)C(=O)C=CNC1=O
inactive: Potency [1] | Potency [3] | Potency [4] | Potency [5] | Potency [6] | Potency [7] | Potency [9]

Clc1nc(Cl)nc(Nc2ccccc2Cl)n1
inactive: Potency [1] | outcome [2] | Potency [3] | Potency [6] | Potency [7] | Potency [9]

N[C@@H]1C[C@H]1c1ccccc1
inactive: Potency [1] | outcome [2] | Potency [3] | Potency [4] | Potency [5] | Potency [6] | Potency [8] | Potency [9]

COc1ccccc1OC
inactive: Potency [1] | outcome [2] | Potency [3] | Potency [5] | Potency [6] | Potency [8] | Potency [9]

ClCCN1CCCC1
inactive: Potency [3] | Potency [4] | Potency [6] | Potency [8] | Potency [9]

COC[C@@H](NC(C)=O)C(=O)NCc1ccccc1
inactive: Potency [3] | Potency [4] | Potency [6] | Potency [7] | Potency [8] | Potency [9]

CC(C)(N)Cc1ccccc1Cl
inactive: Potency [3] | Potency [4] | Potency [7] | Potency [8] | Potency [9]

c1ccc2c(c1)CCNC2
inactive: Potency [1] | Potency [3] | Potency [4] | Potency [5] | Potency [6] | Potency [7] | Potency [8] | Potency [9]

C=C(Cl)CCl
inactive: Potency [1] | Potency [3] | Potency [4] | Potency [5] | Potency [6] | Potency [7] | Potency [8] | Potency [9]

CNC(=O)O/N=C(/CSC)C(C)(C)C
inactive: Potency [1] | outcome [2] | Potency [3] | Potency [4] | Potency [5] | Potency [6] | Potency [8] | Potency [9]

CC(C)(C)C(=O)C(Cl)Cl
inactive: Potency [1] | Potency [6] | Potency [7] | Potency [8] | Potency [9]

CCOC(=O)C(SP(=S)(OC)OC)c1ccccc1 (stereo not drawn)
inactive: Potency [1] | outcome [2] | Potency [3] | Potency [4] | Potency [5] | Potency [6] | Potency [7] | Potency [9]

CCCOc1nn(C(=O)NS(=O)(=O)c2ccccc2C(=O)OC)c(=O)n1C
inactive: Potency [1] | outcome [2] | Potency [3] | Potency [4] | Potency [5] | Potency [6] | Potency [7] | Potency [9]

C/C(=N\NC(=O)Nc1cc(F)cc(F)c1)c1ncccc1C(=O)O
inactive: Potency [1] | Potency [4] | Potency [5] | Potency [6] | Potency [7] | Potency [8] | Potency [9]

CNC(=O)Oc1cc(C)c(N(C)C)c(C)c1
inactive: Potency [1] | outcome [2] | Potency [3] | Potency [4] | Potency [5] | Potency [6] | Potency [7] | Potency [9]

CCC(CC)(CNC(=O)CCCO)c1cccc(OC)c1
inactive: Potency [3] | Potency [4] | Potency [5] | Potency [6] | Potency [7] | Potency [8]

CCN1CCCC1CNC(=O)C(O)(c1ccccc1)c1ccccc1 (stereo not drawn)
inactive: Potency [3] | Potency [4] | Potency [6] | Potency [7] | Potency [8] | Potency [9]

CCC(C)C(C)(COC(N)=O)COC(N)=O (stereo not drawn)
inactive: Potency [3] | Potency [4] | Potency [5] | Potency [6] | Potency [8] | Potency [9]

O=c1[nH]c2ccccc2n1C1CCNCC1
inactive: Potency [3] | Potency [4] | Potency [5] | Potency [6] | Potency [7] | Potency [9]

CCCOC(=O)c1cncn1C(C)c1ccccc1 (stereo not drawn)
inactive: Potency [3] | Potency [4] | Potency [5] | Potency [6] | Potency [7] | Potency [8] | Potency [9]

CC(C)c1ccc(O)cc1
inactive: Potency [1] | outcome [2] | Potency [3] | Potency [4] | Potency [6] | Potency [7] | Potency [9]

Cc1cccc2sc3nncn3c12
inactive: Potency [1] | outcome [2] | Potency [4] | Potency [6] | Potency [7] | Potency [8] | Potency [9]
active: Potency [5] 1.37 µM

CC(Cc1ccccc1)NCCCCl (stereo not drawn)
inactive: Potency [4] | Potency [5] | Potency [6] | Potency [7] | Potency [8] | Potency [9]

CCOC(=O)COc1ccc(Cl)cc1Cl
inactive: Potency [1] | Potency [4] | Potency [5] | Potency [6] | Potency [9]

C=CCC1(C(C)CC)C(=O)NC(=O)NC1=O (stereo not drawn)
inactive: Potency [3] | Potency [4] | Potency [6] | Potency [7] | Potency [9]

C=CCCC#N
inactive: Potency [1] | Potency [4] | Potency [5] | Potency [6] | Potency [8] | Potency [9]

C[C@H](CN1CCOCC1)C(C(=O)N1CCCC1)(c1ccccc1)c1ccccc1
inactive: outcome [2] | Potency [4] | Potency [5] | Potency [6] | Potency [7] | Potency [8] | Potency [9]

O=[N+]([O-])c1cccc(CCl)c1
inactive: Potency [1] | Potency [4] | Potency [6] | Potency [7] | Potency [8] | Potency [9]
active: Potency [5] 31.3 µM

CN1COCN(Cc2cnc(Cl)s2)/C1=N\[N+](=O)[O-]
inactive: Potency [1] | outcome [2] | Potency [4] | Potency [5] | Potency [6] | Potency [7] | Potency [8] | Potency [9]

CC(=O)OCC1=C(C(=O)O)N2C(=O)[C@@H](N)[C@H]2SC1
inactive: Potency [1] | Potency [4] | Potency [5] | Potency [6] | Potency [9]

CCC(C(N)=O)N1CCCC1=O (stereo not drawn)
inactive: Potency [1] | Potency [4] | Potency [5] | Potency [6] | Potency [8] | Potency [9]

CCOC(=O)c1ncn2c1CN(C)C(=O)c1c(I)cccc1-2
inactive: Potency [1] | outcome [2] | Potency [3] | Potency [4] | Potency [5] | Potency [6] | Potency [7] | Potency [9]

C1CN2CCC1CC2
inactive: Potency [3] | Potency [4] | Potency [5] | Potency [6] | Potency [7] | Potency [8] | Potency [9]

CC[C@@H](CO)NC(=O)[C@@H]1C=C2c3cccc4c3c(cn4C)C[C@H]2N(C)C1
inactive: Potency [1] | Potency [3] | Potency [4] | Potency [5] | Potency [6] | Potency [7] | Potency [8] | Potency [9]
